According to PubChem BioAssay (NCATS):
Results filed as inconclusive are left out. The source made the active and inactive calls. Unless noted, calls follow the shape of the dose curve; as a rule, active = well fitted inhibition curve with a large enough effect; inconclusive = small, poorly fitted or top-dose-only effect; inactive = no such curve, though single readings can be large or run the other way.

experiment: qHTS profiling of the MIPE4 collection as inhibitors of Plasmodium falciparum (HB3) proliferation (AID 743347; call rule not given here;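 also: plate controls were DMSO vehicle wells for no effect and artemisinin wells for full effect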); details: P. falciparum HB3 in erythrocytes, SYBR Green DNA, 72 h; at 28.5 µM (top of the series) unless noted
In short: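 Erythrocytes infected with P. falciparum (0.3% parasitemia, 2.5% hematocrit) incubated with compounds 72 h at 37 C, 5% CO2. Lysis with saponin/Triton buffer containing SYBR Green I, overnight at room temperature in the dark; DNA fluorescence (485/535 nm) normalised to 0.29 uM artemisinin and DMSO.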

Row | SMILES | growth, % of control
1 | CC1=C(C(=O)OC(C)C)C(c2cccc([N+](=O)[O-])c2)C(C(=O)OC2CN(C(c3ccccc3)c3ccccc3)C2)=C(N)N1 (stereo not drawn) | 9.79%
2 | CN1CCN(CCCN2c3ccccc3Sc3ccc(S(=O)(=O)N(C)C)cc32)CC1 | 68.8% [at 9.64 µM]
3 | CC[C@@H](CO)NCCN[C@@H](CC)CO | 106%
4 | Cc1cccc(C)c1NC(=O)CN1CCN(CCCC(c2ccc(F)cc2)c2ccc(F)cc2)CC1 | 8.04%

experiment: qHTS assay for measurement of the activity of small molecule inhibitors on Zika virus induced Caspase-3 activity in human iPSC derived neural progenitor cells (hNPCs) (AID 1224857); details: hNPCs ZIKV-induced caspase-3/7, Caspase-Glo luminescence, 6 h; series mostly up to 45.7 µM; activity change, negative = inhibition: at the top concentration; also: % of control where 0% means no effect; nearly all actives have a fitted effect of over 65% in size
In short: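 After overnight (16–20 h) culture at 350 cells/well, hNPCs get compound, then ZIKV 2 FFU/cell one hour later. Six hours on, Caspase-Glo 3/7 is added and luminescence measured.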

Row | SMILES | activity change, negative = inhibition
5 | O=C(O)CNC(=O)c1ccccc1 | 11.7% (inactive)
6 | COc1cc2c(cc1OC)C(=O)C(CC1CCN(Cc3ccccc3)CC1)C2 (stereo not drawn) | 7.51% (inactive)
7 | COc1ccc(OC)c(C(O)CNC(=O)CN)c1 (stereo not drawn) | 26.2% (inactive)
8 | C[C@H]1C[C@H]2[C@@H]3CCC4=CC(=O)C=C[C@]4(C)[C@@]3(Cl)[C@@H](O)C[C@]2(C)[C@@]1(O)C(=O)CO | 40.8% (inactive)
9 | Cc1c(C(N)=O)cc([N+](=O)[O-])cc1[N+](=O)[O-] | -3.54% (inactive)
10 | CN(C/C=C/c1ccccc1)Cc1cccc2ccccc12 | 95.4% (inactive)
11 | CN(C)CCCOc1nn(Cc2ccccc2)c2ccccc12 | -4.25% (inactive)
12 | Cc1cc(=O)n(-c2ccccc2)n1C | -0.629% (inactive)
13 | Nc1nc2ncc(CNc3ccc(C(=O)N[C@@H](CCC(=O)O)C(=O)O)cc3)nc2c(=O)[nH]1 | -13.2% (inactive)
14 | C/C=C(/C(=C/C)c1ccc(O)cc1)c1ccc(O)cc1 | -12.4% (inactive)
15 | CC1=C(C(=O)OC(C)C)C(c2cccc([N+](=O)[O-])c2)C(C(=O)OC2CN(C(c3ccccc3)c3ccccc3)C2)=C(N)N1 (stereo not drawn) | 281% (inactive)
16 | O=C1c2ccccc2C(=O)C1c1ccccc1 | 7.5% (inactive)
17 | CCOc1ccc(Cc2nccc3cc(OCC)c(OCC)cc23)cc1OCC | 7.48% (inactive)
18 | Cc1c(C(C)C)c(=O)n(-c2ccccc2)n1C | 5.97% (inactive)
19 | CCN1CCCC1=O | -2.63% (inactive)
20 | O=C(O)c1cc2cc(Cc3cccnc3)ccc2o1 | -6.48% (inactive)
21 | CC(CCc1ccccc1)NCC(O)c1ccc(O)c(C(N)=O)c1 (stereo not drawn) | 9.06% (inactive)
22 | CC(=O)Oc1ccc(C(c2ccc(OC(C)=O)cc2)c2ccccn2)cc1 | -9.52% (inactive)
23 | COc1cc2c(cc1OC)[C@@H]1CC(=O)[C@@H](CC(C)C)CN1CC2 | -4.26% (inactive)

Row | SMILES | activity change, negative = inhibition
24 | CN1CCN(CCCN2c3ccccc3Sc3ccc(S(=O)(=O)N(C)C)cc32)CC1 | 8.94% (inactive)
25 | CC[C@@H](CO)NCCN[C@@H](CC)CO | -12.2% (inactive)
26 | O=c1c(-c2ccccc2)c1-c1ccccc1 | 26.6% (inactive)
27 | CCCC(=O)Nc1ccc(OCC(O)CNC(C)C)c(C(C)=O)c1 (stereo not drawn) | -3.84% (inactive)
28 | O=C(CCCN1CCC(O)(c2ccc(Br)cc2)CC1)c1ccc(F)cc1 | 3.96% (inactive)
29 | CCCCCCCCCCOCC(O)CN (stereo not drawn) | -6.44% (inactive)
30 | c1ccc(CNCCNCc2ccccc2)cc1 | 16.9% (inactive)
31 | OC(CCN1CCCCC1)(c1ccccc1)c1ccccc1 | -7.17% (inactive)
32 | Cc1cccc(C)c1NC(=O)CN1CCN(CCCC(c2ccc(F)cc2)c2ccc(F)cc2)CC1 | 6.99% (inactive)
33 | CCOC(=O)[C@H](CCc1ccccc1)N[C@@H](C)C(=O)N1Cc2ccccc2C[C@H]1C(=O)O | -12% (inactive)
34 | O=C1[C@H]2CCCC[C@H]2C(=O)N1CCCCN1CCN(c2nsc3ccccc23)CC1 | 8.91% (inactive)
35 | O=S1(=O)c2cccc3cccc(c23)N1CCCN1CCN(c2ccc(F)cc2)CC1 | -22.7% (inactive)
36 | Oc1c(I)cc(Cl)c2cccnc12 | 2.51% (inactive)
37 | O=C(Nc1ccc(Oc2ccc(Cl)cc2)c(Cl)c1)c1cc(I)cc(I)c1O | -7.61% (inactive)
38 | CC(=O)OCC(=O)[C@@]1(OC(C)=O)[C@@H](C)C[C@H]2[C@@H]3C[C@H](F)C4=CC(=O)C=C[C@]4(C)[C@@]3(F)[C@@H](O)C[C@@]21C | 12% (inactive)
39 | O=c1ccc2ccccc2o1 | -14% (inactive)
40 | CC(C)(C)CC(C)(C)c1ccc(O)c(Cc2ccc(Cl)cc2Cl)c1 | 58% (inactive)
41 | Oc1ccc(Cl)c2cccnc12 | 5.77% (inactive)

experiment: qHTS assay for measurement of the activity of small molecule inhibitors on Zika virus induced Caspase-3 activity in human astrocytoma cells (AID 1224859); details: SNB-19 ZIKV-induced caspase-3/7, luminescence, 6 h; series mostly up to 45.7 µM; activity change, negative = inhibition: at the top concentration;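 also: plate controls were ZIKV-infected untreated cells for no effect and uninfected cells for full effect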
In short: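 Inhibition of Zika-induced caspase-3/7 activity: SNB-19 cells, 1 h compound pretreatment, ZIKV 2 FFU/cell for 6 h at 37 C, Caspase-Glo luminescence read-out.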

Row | SMILES | activity change, negative = inhibition
42 | O=C(O)CNC(=O)c1ccccc1 | -4.33% (inactive)
43 | COc1cc2c(cc1OC)C(=O)C(CC1CCN(Cc3ccccc3)CC1)C2 (stereo not drawn) | 4.67% (inactive)
44 | COc1ccc(OC)c(C(O)CNC(=O)CN)c1 (stereo not drawn) | -2.69% (inactive)
45 | C[C@H]1C[C@H]2[C@@H]3CCC4=CC(=O)C=C[C@]4(C)[C@@]3(Cl)[C@@H](O)C[C@]2(C)[C@@]1(O)C(=O)CO | 12.4% (inactive)
46 | Cc1c(C(N)=O)cc([N+](=O)[O-])cc1[N+](=O)[O-] | -2.94% (inactive)
47 | CN(C/C=C/c1ccccc1)Cc1cccc2ccccc12 | -5.5% (inactive)
48 | CN(C)CCCOc1nn(Cc2ccccc2)c2ccccc12 | 6.1% (inactive)
49 | Cc1cc(=O)n(-c2ccccc2)n1C | -2.7% (inactive)
50 | Nc1nc2ncc(CNc3ccc(C(=O)N[C@@H](CCC(=O)O)C(=O)O)cc3)nc2c(=O)[nH]1 | 10.9% (inactive)
51 | C/C=C(/C(=C/C)c1ccc(O)cc1)c1ccc(O)cc1 | 15.8% (inactive)
52 | CC1=C(C(=O)OC(C)C)C(c2cccc([N+](=O)[O-])c2)C(C(=O)OC2CN(C(c3ccccc3)c3ccccc3)C2)=C(N)N1 (stereo not drawn) | 463% (inactive)
53 | O=C1c2ccccc2C(=O)C1c1ccccc1 | -2% (inactive)
54 | CCOc1ccc(Cc2nccc3cc(OCC)c(OCC)cc23)cc1OCC | 8.65% (inactive)
55 | Cc1c(C(C)C)c(=O)n(-c2ccccc2)n1C | -4.12% (inactive)
56 | CCN1CCCC1=O | 0.112% (inactive)
57 | O=C(O)c1cc2cc(Cc3cccnc3)ccc2o1 | -4.47% (inactive)
58 | CC(CCc1ccccc1)NCC(O)c1ccc(O)c(C(N)=O)c1 (stereo not drawn) | -3.43% (inactive)
59 | CC(=O)Oc1ccc(C(c2ccc(OC(C)=O)cc2)c2ccccn2)cc1 | 1% (inactive)
60 | COc1cc2c(cc1OC)[C@@H]1CC(=O)[C@@H](CC(C)C)CN1CC2 | -1.47% (inactive)

Row | SMILES | activity change, negative = inhibition
61 | CN1CCN(CCCN2c3ccccc3Sc3ccc(S(=O)(=O)N(C)C)cc32)CC1 | -2% (inactive)
62 | CC[C@@H](CO)NCCN[C@@H](CC)CO | 4.31% (inactive)
63 | O=c1c(-c2ccccc2)c1-c1ccccc1 | 65.8% (inactive)
64 | CCCC(=O)Nc1ccc(OCC(O)CNC(C)C)c(C(C)=O)c1 (stereo not drawn) | -7.35% (inactive)
65 | O=C(CCCN1CCC(O)(c2ccc(Br)cc2)CC1)c1ccc(F)cc1 | 33.2% (inactive)
66 | CCCCCCCCCCOCC(O)CN (stereo not drawn) | 16.7% (inactive)
67 | c1ccc(CNCCNCc2ccccc2)cc1 | -7.41% (inactive)
68 | OC(CCN1CCCCC1)(c1ccccc1)c1ccccc1 | -6.74% (inactive)
69 | Cc1cccc(C)c1NC(=O)CN1CCN(CCCC(c2ccc(F)cc2)c2ccc(F)cc2)CC1 | -7.55% (inactive)
70 | CCOC(=O)[C@H](CCc1ccccc1)N[C@@H](C)C(=O)N1Cc2ccccc2C[C@H]1C(=O)O | -8.96% (inactive)
71 | O=C1[C@H]2CCCC[C@H]2C(=O)N1CCCCN1CCN(c2nsc3ccccc23)CC1 | -3.01% (inactive)
72 | O=S1(=O)c2cccc3cccc(c23)N1CCCN1CCN(c2ccc(F)cc2)CC1 | 1.83% (inactive)
73 | Oc1c(I)cc(Cl)c2cccnc12 | -11.2% (inactive)
74 | O=C(Nc1ccc(Oc2ccc(Cl)cc2)c(Cl)c1)c1cc(I)cc(I)c1O | -18.7% (inactive)
75 | CC(=O)OCC(=O)[C@@]1(OC(C)=O)[C@@H](C)C[C@H]2[C@@H]3C[C@H](F)C4=CC(=O)C=C[C@]4(C)[C@@]3(F)[C@@H](O)C[C@@]21C | -9.79% (inactive)
76 | O=c1ccc2ccccc2o1 | 6.23% (inactive)
77 | CC(C)(C)CC(C)(C)c1ccc(O)c(Cc2ccc(Cl)cc2Cl)c1 | 44.5% (inactive)
78 | Oc1ccc(Cl)c2cccnc12 | -3.99% (inactive)
